Mtb UGM inh – M. tuberculosis UGM enzyme inhibitors, primary screen, biochemical, fluorescence polarization, single point; purified UGM, fluorescence polarization probe displacement; inhibition, % at 10 µM; 0.06% of 320,000 active; AID 504406, 2011; in the data active means inhibition above about 10%, passing the limit was not always enough
Target sequence (P9WIQ1 whole entry, looked up): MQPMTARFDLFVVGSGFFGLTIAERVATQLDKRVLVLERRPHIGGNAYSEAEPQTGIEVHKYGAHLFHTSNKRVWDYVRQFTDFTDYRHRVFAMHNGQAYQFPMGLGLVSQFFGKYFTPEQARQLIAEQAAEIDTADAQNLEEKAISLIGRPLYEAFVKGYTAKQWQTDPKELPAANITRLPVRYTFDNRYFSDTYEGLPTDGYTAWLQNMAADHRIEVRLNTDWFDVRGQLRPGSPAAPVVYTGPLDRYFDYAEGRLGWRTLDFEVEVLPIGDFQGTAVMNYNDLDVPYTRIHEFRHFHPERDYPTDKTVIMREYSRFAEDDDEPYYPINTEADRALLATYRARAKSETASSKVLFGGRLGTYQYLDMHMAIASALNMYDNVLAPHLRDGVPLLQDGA
FadD28 binding – inhibitors of FadD28 bisubstrate probe binding, primary screen, biochemical, fluorescence polarization, single point | 0.22% of 360,000 active | inhibition, % at 12.5 µM | Mycobacterium tuberculosis FadD28 fatty-acid-AMP ligase | AID 588549, 2011; in the data active means inhibition above about 8.5%, passing the limit was not always enough
Rv3671c inh – Rv3671c serine protease inhibitors, primary screen, biochemical, fluorescence polarization, M. tuberculosis H37Rv; inhibition, % at 5.96 µM; 0.048% of 320,000 active; AID 2606, 2010; in the data active means inhibition above about 38%;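 further: extracellular domain of Rv3671c used as enzyme; 0% = enzyme with DMSO and 100% = no enzyme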
RecA splice inh – Mtb RecA intein splicing inhibitors, primary screen, biochemical, fluorescence, HTS; AID 2221, 2009; cell-free RecA intein splicing; Protein RecA (Mycobacterium tuberculosis (strain ATCC 25618 / H37Rv)), P9WHJ3; inhibition, % (no concentration beside the values); 0.75% of 290,000 active; in the data active means inhibition above about 30%;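 further: 0% = vehicle wells and 100% = reference inhibitor control wells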
Mtb hypoxia rep – PubChem AID 1159583; M. tuberculosis hypoxia-regulated fluorescent reporter, fluorescence; fluorescence inhibition, % (concentration not given with the values); 0.1% of 300,000 active; in the data active means fluorescence inhibition mostly above about 23%, no sharp cut-off; inactive means mostly below about 17%
Active calls of the source: *; i = inactive; · = no result shown. The list is not random: actives were taken first. Their share in the collection is about 0.92%.

SMILES	Mtb UGM inh	FadD28 binding	Rv3671c inh	RecA splice inh	Mtb hypoxia rep
C#CCOCCOCCOCCNc1nc(N2CCN(C(=O)C(Cc3ccc(O)cc3)n3cc(C(N)C(C)CC)nn3)CC2)nc(N2CCN(C(=O)C(C(C)CC)n3cc(C(N)CO)nn3)CC2)n1 (stereo not given)	·	·	·	·	4
Nc1nc(-c2ccco2)nn1C(=O)c1ccccc1	2	-2	13	15	-1
CCCCCCCCCC(=NO)c1ccccn1	·	·	·	·	7
O=C(CSc1nc2ccccc2o1)NN=Cc1ccc(C(=O)O)cc1	·	·	·	·	11
O=C(CN1C(=O)NC2(CCOc3ccccc32)C1=O)c1ccc(Cl)cc1 (stereo not given)	2	16*	-4	2	-2
C=CCN1C(=O)C(=c2sc3nc(=O)c(Cc4ccccc4)nn3c2=O)c2ccccc21	·	·	·	·	7
Cc1cccc(OCC(=O)Oc2ccc(Cl)cc2)c1	3	-1	7	34*	6
O=C(CCl)c1ccc2c(c1)CCN2C(=O)C1CC1	-1	·	2	60*	·
CCc1c(O)nc(SCC(=O)Nc2nc3ccccc3s2)n(-c2ccccc2)c1=O	3	14*	6	1	25
CC(C)(O)C1CC[C@@](C)(C2CC[C@]3(C)C2C(O)CC2[C@@]4(C)CCC(O)C(C)(C)C4C(OC4OC(CO)C(O)C(O)C4OC4OCC(O)C(O)C4O)C[C@]23C)O1 (stereo not given in full)	·	·	·	·	-2
CCOC1OC(C(N)=O)=CC(C2CCCCC2)C1CCCO (stereo not given)	·	·	·	·	4
CNC(=O)c1[nH]cnc1C(=O)NC(CCCCNC(=O)OC(C)(C)C)C(=O)OC(C)(C)C (stereo not given)	·	·	·	·	18
CCCN1CCOC2c3cc(O)ccc3OCC21 (stereo not given)	·	·	·	·	9
Cc1cccc(NC(=O)CN2C(=O)N/C(=C/c3cc(C)n(-c4cccnc4)c3C)C2=O)c1	-3	28*	-9	-3	3
CCOc1cc(/C=C2\C(=N)N3N=C(N4CCCCC4)SC3=NC2=O)ccc1OC(=O)c1ccco1	-2	5	11	35*	-1
O=C(COC(=O)c1ccco1)c1ccc2ccccc2c1	3	-1	-5	8	·
CC(=O)Nc1ccc(SCC(Cc2ccccc2)N2CCC(C(C)(C)C)CCC2=O)cc1 (stereo not given)	·	·	·	·	-4
S=C1Nc2ccccc2CS1	·	0	·	·	·
COc1cc(C=C2C(=O)NN(c3ccccc3)C2=O)cc([N+](=O)[O-])c1O	·	·	·	·	7
CCCCC1CNCCN1CCc1cccc2ccccc12 (stereo not given)	·	·	·	·	3
O=C(CN1C(=O)NC2(CCOc3ccccc32)C1=O)c1ccc(Br)cc1 (stereo not given)	4	21*	-5	·	7
CN(C)CCNC(=O)c1ccc(Cl)s1	0	-1	-2	6	9
CCOC(=O)c1cnc2ccc(Cl)cc2c1NCCN(C)C	20*	-3	5	2	·
Cc1cccc(C)c1C(=O)NC(Cc1ccccc1)C(=O)O (stereo not given)	·	·	·	·	1
CN1CC=C2C(C#N)=C(N)C(C#N)(C#N)C(CCc3ccccc3)C2C1 (stereo not given)	2	-2	-7	-22	13
SMILES	Mtb UGM inh	FadD28 binding	Rv3671c inh	RecA splice inh	Mtb hypoxia rep
O=C(Nc1ccc(F)cc1)c1nc(S(=O)(=O)Cc2ccccc2)ncc1Cl	-3	0	-10	1	·
COc1ccc(C(C(=O)NC2CCCCC2)N(C(=O)CCl)c2ccc(OC)cc2)cc1 (stereo not given)	0	-2	-2	8	3
Cc1cc2nc3ccc(=[N+](C)C)cc-3sc2cc1N	·	1	·	31*	9
O=[N+]([O-])c1ccc(Oc2cccc(F)c2)c2ccncc12	-1	-1	-6	73*	·
COc1ccc(/C=C(/C#N)C(=O)Nc2ccc(O)cc2)cc1C(=O)O	-2	-2	-1	45*	·
Cc1ccc(S(=O)(=O)NC(Cc2ccccc2)C(=O)NN)cc1 (stereo not given)	3	-1	-7	-2	4
O=C(NC(Cc1ccccc1)C(=O)O)C1CCN(S(=O)(=O)c2ccccc2C(F)(F)F)CC1 (stereo not given)	0	11*	-5	-8	-7
CCOC1OC(C(=O)Nc2ccccc2)=CC(c2cn(C(C)=O)c3ccccc23)C1CCCO (stereo not given)	·	·	·	·	12
CCOC(=O)c1nn(-c2ccc(C)cc2)c(=O)c2c(N)scc12	3	-2	-21	35*	9
COC(=O)C1=C(c2cccc(OCc3ccccc3)c2)CC2CCC1N2C(=O)NCc1ccc2[nH]ccc2c1 (stereo not given)	·	·	·	·	7
CCCCc1ccc(/C=C2\C(=O)c3ccccc3C(O)=C2C(=O)OCC)cc1	1	·	-82	35*	·
COc1cc2c(cc1OC)C(=O)N1C3c4ccccc4OCC3C(c3ccccc3)[C@]1(C)C(=O)N2 (stereo not given in full)	·	·	·	·	8
O=C(O)c1ccccc1C(=O)OCCCCOC(=O)c1ccccc1C(=O)O	11*	-1	2	0	0
Cc1nc2c(=O)n(C)c(=O)n(C)c2nc1Cl	-2	-3	11	45*	23
N#CC1=C(N)Oc2n[nH]c(-c3cccs3)c2C1c1ccncc1 (stereo not given)	2	-3	-7	60*	2
Cc1ccc(C(=O)O)cc1-c1ccc(/C=C2\SC(=O)N(CC(=O)Nc3ccccc3)C2=O)o1	2	17*	-18	-24	-7
CCCCCCOc1ccc(C(=O)n2cnc(N)n2)cc1	-5	-1	6	54*	1
COc1ccc(-c2sc3ccccc3c2-c2ccc(OCCN(C)C)cc2)cc1	-1	-12	14	·	47*
CCCC1C2CN(C(C)C)CC=C2C(C#N)=C(N)C1(C#N)C#N (stereo not given)	13*	-1	8	-100	8
CCCCCCCCCCCCC/C=C/[C@@H](O)[C@@H](N)CO	3	33*	-2	25	·
CCOC(=O)C(C)Sc1ncnc2c1nnn2-c1ccc(F)cc1 (stereo not given)	2	-1	-9	37*	14
C(=Nn1cnnc1)c1ccc(N2CCOCC2)cc1	·	·	·	·	5
O=S1(=O)CCOCC(Cc2ccccc2)N1Cc1ccccc1 (stereo not given)	·	·	·	·	20
CC1CCN(c2nc3ccccn3c(=O)c2C=O)CC1	1	1	7	0	45*
CC(C)CC(=O)/C(=C\c1ccc(Cl)cc1Cl)n1cncn1	·	-6	·	44*	21
SMILES	Mtb UGM inh	FadD28 binding	Rv3671c inh	RecA splice inh	Mtb hypoxia rep
COc1ccc(CC(=O)Oc2ccccc2C)cc1	2	-1	12	3	5
O=C(O)c1cc(-c2ccc(/C=C3/SC(=S)N(Cc4ccccc4)C3=O)o2)ccc1Cl	·	28*	·	·	16
O=C1CS/C(=C\[N+](=O)[O-])N1c1ccc(OC(F)(F)F)cc1	2	-3	0	36*	10
CCN(C(=O)Cn1c(=O)n2nc(CCn3nc(C)cc3C)nc2c2ccccc21)c1cccc(C)c1	-1	-3	-7	·	7
O=C1c2ccccc2C(=O)c2c(NCCCN(CCO)CCO)cccc21	·	1	·	2	23
COc1cc(C2C(C#N)=C(N)Oc3cc(C)oc(=O)c32)ccc1OC(=O)N1CCOCC1 (stereo not given)	-3	-3	-6	-1	8
